# Data as given in ChEMBL document CHEMBL3988442, “University of Dundee, Small-Polar-MMV Screening Library” (2021).
# Screen size: about 69,000 compounds; about 1,000 (1.4%) showed an effect of 50% or more. The entries come from a sample that favours strong results as a whole.
# Tested on: Leishmania donovani
# Assay: Leishmania intramacrophage assay
# Type: functional, organism-based
# Parameters: scale not given: in the data most compounds retested in dose-response had high values
smiles,measurement,setting,value
Cc1noc(C)c1CN(C)C(=O)c1ccc(O)nc1,Percent Effect,30 µM,24.33%
Cc1noc(C)c1CN(C)C(=O)c1ccc(NC2CC2)nc1,Percent Effect,"30 µM, 30.03 µM",24.65%
Cc1noc(C)c1CN(C)C(=O)c1cnc(C2CC2)nc1O,Percent Effect,"30.3 µM, […]",65.78%
O=C(CSc1ccncc1)N1C[C@H]2CC[C@@H]1CN(Cc1cccnc1)C2,Percent Effect,"30 µM, 30.03 µM",35.98%
CCOC(=O)N1C[C@H]2CC[C@@H]1CN(Cc1ccccc1)C2,Percent Effect,"30.3 µM, […]",27.53%
O=C(CSc1ncccn1)N1C[C@H]2CC[C@@H]1CN(Cc1ccncc1)C2,Percent Effect,"30 µM, 30.03 µM",54.88%
O=C(CC(F)(F)F)N1C[C@H]2CC[C@@H]1CN(Cc1ccccc1)C2,Percent Effect,"30.3 µM, […]",17.26%
CSCC(=O)N1C[C@H]2CC[C@@H]1CN(Cc1ccccc1)C2,Percent Effect,"30 µM, 30.03 µM",50.94%
O=C(CSc1ccccc1)N1C[C@H]2CC[C@@H]1CN(Cc1ccncc1)C2,Percent Effect,"30.3 µM, […]",14.29%
[O-][S+](Cc1c(F)cccc1Cl)Cc1nnnn1C1CC1 (stereo unspecified),Percent Effect,"30.3 µM, […]",-31.87%
COCCC(C)NC(=O)c1cc(Br)c2c(c1)OCCO2 (stereo unspecified),Percent Effect,30 µM,12.78%
Cc1nc(COc2cccc(C#N)c2)no1,Percent Effect,"30 µM, 30.03 µM",-12.6%
Cc1n[nH]c(C2CN(CC(=O)NCCc3ccccc3C)CCO2)n1 (stereo unspecified),Percent Effect,"30.3 µM, […]",-38.97%
CCCc1cncnc1N1CCC(NCc2ccc(O)cc2)CC1,Percent Effect,"30.3 µM, […]",-3.143%
CCCc1cncnc1N1CCC(NCc2ccncc2)CC1,Percent Effect,"30.3 µM, […]",-13.54%
CCCc1cncnc1N1CCC(NCc2cc3ccccc3[nH]2)CC1,Percent Effect,"30.3 µM, […]",84.37%
CC(=O)N1CCN(c2cc(C3CN(C(C)=O)CCO3)nc(C)n2)CC1 (stereo unspecified),Percent Effect,"30.3 µM, […]",2.386%
CC(C)c1ccc(C#N)c(N2CC(C)(C)[C@@](C)(O)C2)n1,Percent Effect,"30.3 µM, […]",3.251%
Cc1cc(C)n(CC2CN(CCOc3ccccc3C#N)CCO2)n1 (stereo unspecified),Percent Effect,30 µM,10.79%
CCn1ncc2c1C(COC)CN(c1ncc(F)cn1)C2.O=C(O)C(F)(F)F.O=C(O)C(F)(F)F (stereo unspecified),Percent Effect,"30.3 µM, […]",50.28%
COCC1CN(c2ncc(F)cn2)Cc2cnn(C)c21.O=C(O)C(F)(F)F.O=C(O)C(F)(F)F (stereo unspecified),Percent Effect,"30.3 µM, […]",22.2%
CCn1ncc2c1C(COC)CN(Cc1ccc(F)cc1)C2.O=C(O)C(F)(F)F.O=C(O)C(F)(F)F (stereo unspecified),Percent Effect,"30.3 µM, […]",-25.2%
Cc1cccc(S(=O)(=O)N2CCC3(CC2)CC(N(C)C)CO3)c1 (stereo unspecified),Percent Effect,"30.3 µM, […]",50.39%
CCOC1COC2(CCN(S(=O)(=O)c3cccc(C)c3)CC2)C1 (stereo unspecified),Percent Effect,"30.3 µM, […]",23.7%
CCOC1COC2(CCN(S(=O)(=O)c3cccc(F)c3)CC2)C1 (stereo unspecified),Percent Effect,"30 µM, 30.03 µM",-15.08%
COC1COC2(CCN(S(=O)(=O)c3ccc(F)cc3)CC2)C1 (stereo unspecified),Percent Effect,"30.3 µM, […]",5.953%
